# Assay results taken from PubChem BioAssay (EPA / NIEHS).
# Records with an inconclusive call do not appear. Calls of active or inactive are those of the source. Rule for the calls, unless noted: active = hit-call score of the fitted dose curve at least 0.9, where 1 is the maximum; inactive = score below 0.9.
# Experiments:
# [1] = ATG_TCF_b_cat_CIS: Attagene CIS-FACTORIAL HepG2 Assay for human T-Cell-Factor with beta-catenin (TCF/b-cat) (AID 2282965); conditions: HepG2 TCF/beta-catenin cis-reporter transcription, actives raise or lower the signal
# Procedure, shortened: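 HepG2 cells transiently transfected with cis-promoter-driven multiplexed reporter units; reporter mRNA measured 24 h after dosing by RT-PCR, FAM labelling, HpaI digestion and capillary electrophoresis. Bidirectional fitting relative to DMSO baseline.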
# [2] = ATG_TAL_CIS: Attagene CIS-FACTORIAL HepG2 Assay for human TAL Basal Promoter (AID 2282966); conditions: HepG2 Attagene cis-factorial TAL promoter reporter; actives raise or lower the signal;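 note: background control endpoint measuring basal TAL promoter reporter mRNA not a specific factor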
# Procedure, shortened: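 RT-PCR plus capillary electrophoresis quantifies reporter mRNA induction in transiently transfected HepG2 cells after 24 h chemical treatment. DMSO serves as negative control and baseline for bidirectional fitting.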
# [3] = ATG_TGFb_CIS: Attagene CIS-FACTORIAL HepG2 Assay for human Transforming Growth Factor (TGF) (AID 2282967); conditions: HepG2 Attagene CIS TGFb reporter, mRNA transcription; actives raise or lower the signal
# Procedure, shortened: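 HepG2 cells transiently transfected with cis-promoter-driven multiplexed reporter units; 24 h compound exposure. Reporter mRNA measured by RT-PCR, 6-FAM labeling, HpaI digestion and capillary electrophoresis; bidirectional fit versus DMSO baseline.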
# [4] = biological target: Nuclear receptor subfamily 1 group I member 3 (Homo sapiens) (UniProt Q14994); assay: ATG_CAR_TRANS: Attagene TRANS-FACTORIAL HepG2 Assay for human Constitutive Androstane Receptor (CAR) (AID 2282969; active = hit-call score of the fitted dose curve at least 0.9, where 1 is the maximum;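 note: activators raise reporter mRNA above DMSO so AC50 marks induction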); conditions: HepG2 Attagene TRANS-FACTORIAL CAR reporter
# Sequence of Nuclear receptor subfamily 1 group I member 3 (Homo sapiens) (Q14994 whole entry, looked up, the tested form may be a part): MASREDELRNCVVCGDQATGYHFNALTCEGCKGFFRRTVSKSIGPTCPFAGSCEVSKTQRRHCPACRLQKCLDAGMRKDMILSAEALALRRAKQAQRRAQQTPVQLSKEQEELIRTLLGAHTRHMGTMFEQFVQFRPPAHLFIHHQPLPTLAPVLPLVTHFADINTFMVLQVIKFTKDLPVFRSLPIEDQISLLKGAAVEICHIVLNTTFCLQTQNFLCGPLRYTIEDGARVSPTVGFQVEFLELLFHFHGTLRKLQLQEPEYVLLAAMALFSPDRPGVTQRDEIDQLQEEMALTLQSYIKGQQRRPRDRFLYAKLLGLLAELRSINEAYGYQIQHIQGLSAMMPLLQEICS
# Procedure, shortened: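 HepG2 cells transiently transfected with GAL4-UAS reporter units; TRANS format reads activity of exogenous chimeric NR-Gal4 protein. After 24 h dosing, reporter mRNA quantified by RT-PCR, 6-FAM labelling and capillary electrophoresis; gain of signal fitted against DMSO.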
# [5] = biological target: Estrogen receptor (Homo sapiens) (UniProt P03372); assay: ATG_ERa_TRANS: Attagene TRANS-FACTORIAL HepG2 Assay for human Estrogen Receptor alpha (ERa) (AID 2282970; active = hit-call score of the fitted dose curve at least 0.9, where 1 is the maximum); conditions: HepG2 Attagene TRANS ERa GAL4 reporter, mRNA
# Sequence of Estrogen receptor (Homo sapiens) (P03372 whole entry, looked up, the tested form may be a part): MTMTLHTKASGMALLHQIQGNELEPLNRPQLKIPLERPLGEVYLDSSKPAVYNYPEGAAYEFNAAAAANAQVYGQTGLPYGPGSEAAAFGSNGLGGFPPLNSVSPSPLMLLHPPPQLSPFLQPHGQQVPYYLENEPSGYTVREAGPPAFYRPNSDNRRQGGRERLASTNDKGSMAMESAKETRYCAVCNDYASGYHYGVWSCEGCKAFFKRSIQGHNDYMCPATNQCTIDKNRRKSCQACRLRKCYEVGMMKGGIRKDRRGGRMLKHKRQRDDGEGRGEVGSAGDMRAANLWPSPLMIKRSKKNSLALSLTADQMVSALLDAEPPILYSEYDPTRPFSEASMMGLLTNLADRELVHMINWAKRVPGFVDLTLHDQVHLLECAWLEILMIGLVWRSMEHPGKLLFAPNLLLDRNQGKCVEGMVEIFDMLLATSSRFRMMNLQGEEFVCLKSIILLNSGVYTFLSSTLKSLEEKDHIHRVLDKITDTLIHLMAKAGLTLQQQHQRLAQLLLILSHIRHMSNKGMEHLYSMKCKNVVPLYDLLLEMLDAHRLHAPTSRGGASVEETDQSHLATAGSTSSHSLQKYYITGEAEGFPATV
# Procedure, shortened: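 Cells: HepG2, transiently transfected. Construct: GAL4-UAS reporter units regulated by exogenous NR-Gal4 chimeras. Time: 24 h. Detection: reporter mRNA by RT-PCR, capillary electrophoresis, fluorescence. Baseline: DMSO, upward fitting.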
# [6] = biological target: X-box-binding protein 1 (Homo sapiens) (UniProt P17861); assay: ATG_Xbp1_CIS: Attagene CIS-FACTORIAL HepG2 Assay for human X-box Binding Protein 1 (XBP1) (AID 2282972); conditions: HepG2 XBP1 cis-element reporter, Attagene multiplex; actives raise or lower the signal
# Sequence of X-box-binding protein 1 (Homo sapiens) (P17861 whole entry, looked up): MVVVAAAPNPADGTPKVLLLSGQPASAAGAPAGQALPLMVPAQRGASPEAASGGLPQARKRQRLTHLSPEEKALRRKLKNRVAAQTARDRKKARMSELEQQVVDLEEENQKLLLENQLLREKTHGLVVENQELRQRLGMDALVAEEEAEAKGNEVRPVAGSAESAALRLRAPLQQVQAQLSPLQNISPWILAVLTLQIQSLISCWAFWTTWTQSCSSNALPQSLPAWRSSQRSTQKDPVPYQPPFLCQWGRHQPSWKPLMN
# Procedure, shortened: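 After a 24-hour chemical exposure of HepG2 cells carrying cis-regulated reporters, reporter mRNA levels are assessed. Quantification uses RT-PCR, 6-FAM labelling and capillary electrophoresis. Gain- or loss-of-signal is fitted against DMSO.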
# [7] = ATG_VDRE_CIS: Attagene CIS-FACTORIAL HepG2 Assay for human Vitamin D Receptor Element (VDRE) (AID 2282968); conditions: HepG2 VDRE cis-reporter transcription, actives raise or lower the signal
# Procedure, shortened: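 Cell-based multiplexed reporter format in human liver HepG2 cells, 24 h post-dose. Fluorescence from capillary electrophoresis of reporter cDNA gives the signal, with DMSO as negative control and baseline.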
# [8] = biological target: Steroid hormone receptor ERR1 (Homo sapiens) (UniProt P11474); assay: ATG_ERRa_TRANS: Attagene TRANS-FACTORIAL HepG2 Assay for human Estrogen-Related Receptor alpha (ERRa) (AID 2282971; active = hit-call score of the fitted dose curve at least 0.9, where 1 is the maximum); conditions: HepG2 Attagene TRANS reporter, ERRa transactivation
# Sequence of Steroid hormone receptor ERR1 (Homo sapiens) (P11474 whole entry, looked up, the tested form may be a part): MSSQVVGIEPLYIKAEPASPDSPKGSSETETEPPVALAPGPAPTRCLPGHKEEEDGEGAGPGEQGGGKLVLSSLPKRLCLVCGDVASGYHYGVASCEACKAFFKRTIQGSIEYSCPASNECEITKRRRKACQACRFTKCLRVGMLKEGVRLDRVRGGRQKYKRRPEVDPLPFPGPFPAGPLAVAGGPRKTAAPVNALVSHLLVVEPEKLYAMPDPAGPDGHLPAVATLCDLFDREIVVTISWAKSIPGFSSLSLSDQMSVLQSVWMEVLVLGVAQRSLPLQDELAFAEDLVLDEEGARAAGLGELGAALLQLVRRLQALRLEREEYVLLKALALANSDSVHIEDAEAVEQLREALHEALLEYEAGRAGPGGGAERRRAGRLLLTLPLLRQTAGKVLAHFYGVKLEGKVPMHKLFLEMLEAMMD
# Procedure, shortened: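 Reporter transcripts from ERRa-Gal4 chimera activity measured in transiently transfected human HepG2 cells 24 hours after dosing, using RT-PCR with 6-FAM primer extension, HpaI digestion and capillary electrophoresis; DMSO is baseline.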
# [9] = ATG_GAL4_TRANS: Attagene TRANS-FACTORIAL HepG2 Assay for GAL4 (Internal Marker) (AID 2282976; active = hit-call score of the fitted dose curve at least 0.9, where 1 is the maximum); conditions: HepG2 Attagene TRANS GAL4 internal marker reporter
# Procedure, shortened: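 In transfected human HepG2 liver cells dosed 24 h, GAL4 reporter mRNA serves as a baseline marker. Detection by RT-PCR with fluorescent capillary electrophoresis, activity fitted upward relative to DMSO.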
# [10] = ATG_M_19_TRANS: Attagene TRANS-FACTORIAL HepG2 Assay for M19 Transcription Factor (Internal Marker) (AID 2282974; active = hit-call score of the fitted dose curve at least 0.9, where 1 is the maximum); conditions: HepG2 Attagene TRANS-FACTORIAL M19 internal marker reporter
# Procedure, shortened: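 Background-control readout: after 24 h chemical exposure of transfected HepG2 carrying GAL4-driven reporter units, RNA was reverse-transcribed, amplified, fluorescently labeled and sized by capillary electrophoresis; gain-of-signal fit against DMSO.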
structure (smiles),measurement,setting,value
O=C1c2c(O)ccc(Nc3ccc(CCO)cc3)c2C(=O)c2c([N+](=O)[O-])ccc(O)c21,outcome,[1],inactive
same,outcome,[2],inactive
same,outcome,[3],inactive
same,outcome,[4],inactive
same,outcome,[5],inactive
same,outcome,[6],inactive
F[Si-2](F)(F)(F)(F)F,outcome,[1],inactive
same,outcome,[2],inactive
same,outcome,[3],inactive
same,outcome,[7],inactive
same,outcome,[8],inactive
same,outcome,[6],inactive
CCc1cc(Cc2cc(CC)c(N)c(CC)c2)cc(CC)c1N,AC50,[1],33.4 µM (active)
same,AC50,[2],53.4 µM (active)
same,outcome,[3],inactive
same,outcome,[4],inactive
same,outcome,[5],inactive
same,AC50,[6],38.3 µM (active)
CCN(CC)c1ccc2c(c1)Oc1cc(N(CC)CC)ccc1C21OC(=O)c2ccccc21,AC50,[1],50 µM (active)
same,outcome,[2],inactive
same,outcome,[3],inactive
same,AC50,[7],1.32 µM (active)
same,outcome,[5],inactive
same,outcome,[6],inactive
same,outcome,[9],inactive
CCN(CC)c1ccc(C=O)cc1,outcome,[1],inactive
same,outcome,[2],inactive
same,outcome,[3],inactive
same,outcome,[4],inactive
same,outcome,[5],inactive
same,outcome,[6],inactive
CCCCC(CC)COC(=O)c1ccc(N(C)C)cc1 (stereo not given),outcome,[1],inactive
same,outcome,[2],inactive
same,outcome,[3],inactive
same,outcome,[4],inactive
same,AC50,[5],5.75 µM (active)
same,outcome,[6],inactive
O=C(O)C(F)(F)C(F)(F)C(F)(F)C(F)(F)C(F)(F)C(F)(F)C(F)F,outcome,[1],inactive
same,outcome,[2],inactive
same,outcome,[3],inactive
same,outcome,[7],inactive
same,AC50,[5],41.4 µM (active)
same,outcome,[6],inactive
same,outcome,[9],inactive
O=c1[nH]cccc1O,outcome,[1],inactive
same,outcome,[2],inactive
same,outcome,[3],inactive
same,outcome,[7],inactive
same,outcome,[8],inactive
same,outcome,[6],inactive
same,outcome,[10],inactive
same,outcome,[9],inactive
CCCCCCCCCCCCCC[P+](CCCC)(CCCC)CCCC,outcome,[1],inactive
same,outcome,[2],inactive
same,outcome,[3],inactive
same,AC50,[7],0.897 µM (active)
same,outcome,[5],inactive
same,AC50,[6],0.834 µM (active)
same,outcome,[10],inactive
same,outcome,[9],inactive
c1ccc(C[P+](c2ccccc2)(c2ccccc2)c2ccccc2)cc1,outcome,[1],inactive
same,outcome,[2],inactive
same,outcome,[3],inactive
same,outcome,[7],inactive
same,outcome,[8],inactive
same,AC50,[6],53.4 µM (active)
same,outcome,[10],inactive
same,outcome,[9],inactive
O=S(=O)(O)CCC(F)(F)C(F)(F)C(F)(F)C(F)(F)F,outcome,[1],inactive
same,outcome,[2],inactive
same,outcome,[3],inactive
same,outcome,[7],inactive
same,outcome,[8],inactive
same,outcome,[6],inactive
same,outcome,[10],inactive
CCCCCCCC/C=C\CCCCCCCC(=O)OCC(O)CO (stereo not given),outcome,[1],inactive
same,outcome,[2],inactive
same,outcome,[3],inactive
same,outcome,[7],inactive
same,outcome,[8],inactive
same,outcome,[6],inactive
same,outcome,[9],inactive
OCCCc1cccnc1,outcome,[1],inactive
same,outcome,[2],inactive
same,outcome,[3],inactive
same,outcome,[7],inactive
same,outcome,[5],inactive
same,outcome,[6],inactive
same,outcome,[9],inactive
CCN=C1C=CC(=C(c2ccc(N(CC)CC)cc2)c2ccc(N(CC)CC)cc2)c2ccccc21,AC50,[1],0.885 µM (active)
same,outcome,[2],inactive
same,outcome,[3],inactive
same,AC50,[7],1.15 µM (active)
same,AC50,[6],1.86 µM (active)
same,outcome,[10],inactive
same,outcome,[9],inactive
CC(C)C(=O)OCc1ccccc1,outcome,[1],inactive
same,outcome,[2],inactive
same,outcome,[3],inactive
same,outcome,[7],inactive
same,outcome,[6],inactive
same,outcome,[10],inactive
same,outcome,[9],inactive
NC(=O)C(F)(F)C(F)(F)C(F)(F)C(F)F,outcome,[1],inactive
same,outcome,[2],inactive
same,outcome,[3],inactive
same,outcome,[7],inactive
same,outcome,[5],inactive
same,outcome,[6],inactive
same,outcome,[9],inactive
NC(O)(C(F)(F)F)C(F)(F)F,outcome,[1],inactive
same,outcome,[2],inactive
same,outcome,[3],inactive
same,outcome,[7],inactive
same,outcome,[6],inactive
same,outcome,[9],inactive
O=C1OC(=O)c2ccc3c4c(ccc1c24)C(=O)OC3=O,outcome,[1],inactive
same,outcome,[2],inactive
same,outcome,[3],inactive
same,outcome,[7],inactive
same,outcome,[5],inactive
same,outcome,[6],inactive
same,outcome,[9],inactive
CCOC(OCC)OCC,outcome,[1],inactive
same,outcome,[2],inactive
same,outcome,[3],inactive
same,outcome,[7],inactive
same,outcome,[6],inactive
same,outcome,[9],inactive
OCC1CCCO1 (stereo not given),outcome,[1],inactive
same,outcome,[2],inactive
same,outcome,[3],inactive
same,outcome,[7],inactive
same,outcome,[6],inactive
C=CC(=O)OCCC(F)(F)C(F)(F)C(F)(F)C(F)(F)F,outcome,[1],inactive
same,outcome,[2],inactive
same,outcome,[3],inactive
same,outcome,[7],inactive
same,outcome,[8],inactive
same,outcome,[6],inactive
same,outcome,[9],inactive
CC(C)(C)C(=O)C1C(=O)c2ccccc2C1=O,outcome,[1],inactive
same,outcome,[2],inactive
same,outcome,[3],inactive
same,outcome,[4],inactive
same,outcome,[5],inactive
same,outcome,[6],inactive
Nc1cc([N+](=O)[O-])cc(Cl)c1O,outcome,[1],inactive
same,outcome,[2],inactive
same,outcome,[3],inactive
same,outcome,[7],inactive
same,outcome,[5],inactive
same,outcome,[6],inactive
same,outcome,[10],inactive
same,outcome,[9],inactive
CC(=O)C=O,outcome,[1],inactive
same,outcome,[2],inactive
same,outcome,[3],inactive
same,outcome,[7],inactive
same,outcome,[6],inactive
same,outcome,[10],inactive
same,outcome,[9],inactive
CC(C)(C)c1cc(CCC(=O)NCCCCCCNC(=O)CCc2cc(C(C)(C)C)c(O)c(C(C)(C)C)c2)cc(C(C)(C)C)c1O,outcome,[1],inactive
same,outcome,[2],inactive
same,outcome,[3],inactive
same,AC50,[7],0.811 µM (active)
same,outcome,[5],inactive
same,outcome,[6],inactive
same,outcome,[9],inactive
C#CC(O)CCC (stereo not given),outcome,[1],inactive
same,outcome,[2],inactive
same,outcome,[3],inactive
same,outcome,[7],inactive
same,outcome,[8],inactive
same,outcome,[6],inactive
same,outcome,[10],inactive
same,outcome,[9],inactive
Oc1ccc(C2(c3ccc(O)c(C4CCCCC4)c3)CCCCC2)cc1C1CCCCC1,AC50,[1],33.4 µM (active)
same,AC50,[2],17.9 µM (active)
same,outcome,[3],inactive
same,outcome,[5],inactive
same,AC50,[6],6.08 µM (active)
same,outcome,[9],inactive
Nc1cccnc1N,outcome,[1],inactive
same,outcome,[2],inactive
same,outcome,[3],inactive
same,outcome,[4],inactive
same,outcome,[6],inactive
same,outcome,[10],inactive
same,outcome,[9],inactive
O=C(O)CCC(F)(F)C(F)(F)C(F)(F)F,outcome,[1],inactive
same,outcome,[2],inactive
same,outcome,[3],inactive
same,outcome,[4],inactive
same,outcome,[8],inactive
same,outcome,[6],inactive
same,outcome,[9],inactive
CC(C)OC(=O)COc1ccc(Cl)cc1Cl,outcome,[1],inactive
same,outcome,[2],inactive
same,outcome,[3],inactive
same,outcome,[4],inactive
same,outcome,[5],inactive
same,outcome,[6],inactive
same,outcome,[9],inactive
CC(C)OC=O,outcome,[1],inactive
same,outcome,[2],inactive
same,outcome,[3],inactive
same,outcome,[6],inactive
same,outcome,[10],inactive
same,outcome,[9],inactive
